Screens (PubChem)
An excerpt weighted towards active compounds, which were near 2.5% of everything screened.
LGR2 antag – inhibitors of bursicon-induced LGR2 CRE-luciferase signal, primary screen, cell-based, HEK293, CRE-luciferase reporter, bursicon stimulation; Drosophila bursicon receptor LGR2 (rickets); bursicon-stimulated, 4 h; inhibition, % at 9.99 µM; 380,000 compounds, 0.35% hits;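 active = drop in luminescence signal, shown as inhibition above about 50% in the replicate tests, limit read from the data, passing the limit was not always enough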;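 also: agonist challenge used bursicon conditioned medium at about half maximal strength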
TROY NFkB inh – inhibitors of TROY-driven NF-kB signaling, primary screen, Q293 LMP1-TROYcd cells, NF-kB luciferase, uHTS; Q293 LMP1-TROYcd NF-kB luciferase reporter, 4 h; AID 1347056, 2019; 360,000 compounds, 0.98% hits; inhibition, % at 10 µM;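 active = compounds whose plate-normalised and pattern-corrected inhibition of the luciferase reporter signal at the single screening dose is 50% or more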
EBV LMP1 NFkB – EBV LMP1-driven NF-kappaB luciferase reporter inhibitors, primary screen, cell-based, luminescence, single point | LMP1-induced NF-kappaB luciferase reporter cells | inhibition, % at 12.5 µM | 350,000 compounds, 0.69% hits | AID 504558, 2011; in the data active = inhibition above about 41%;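 also: 0% = neutral control wells and 100% = reference inhibitor control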
EWS-Fli block – EWS/Fli-driven NR0B1 reporter inhibitors, primary screen, A673 cells, NR0B1 luciferase, luminescence, MLPCN library. viability-normalised. 350,000 compounds, 0.67% hits. inhibition, % at 12.6 µM;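 active = mean inhibition of at least 50% after viability correction, with every replicate also passing that limit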;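 also: firefly luciferase signal divided by Alamar Blue viability fluorescence both relative to DMSO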
TWEAK-Fn14 inh – inhibitors of TWEAK-Fn14 signaling, primary screen, luciferase reporter cells, uHTS | TWEAK-stimulated Fn14 reporter cells, luciferase luminescence, 8 h | inhibition, % at 10 µM | 360,000 compounds, 2% hits; in the data active = inhibition above about 50%
* = called active by the depositor; ? = inconclusive; nt = no result given; ! = repeats disagree.

SMILES	LGR2 antag	TROY NFkB inh	EBV LMP1 NFkB	EWS-Fli block	TWEAK-Fn14 inh
COCCNC(=O)C[C@H]1C[C@@H]2c3cc(NS(C)(=O)=O)ccc3O[C@@H]2[C@@H](CO)O1	14.5	nt	nt	1.8	nt
O=C(Cc1ccccc1)NC(Nc1cccc2ccccc12)C(Cl)(Cl)Cl (stereo not given)	nt	56.4*	-1.9	nt	11.7
Cc1ccc(S(=O)(=O)N(C)C[C@@H]2OCCCC[C@@H](C)Oc3ccc(NS(=O)(=O)c4c(C)noc4C)cc3C(=O)N([C@@H](C)CO)C[C@H]2C)cc1	-7.8	nt	nt	2.3	nt
COc1ccc(-c2cc3nnc(-c4ccccc4)nc3s2)cc1	nt	63.4*	23.9	nt	71.7*
Cc1cccc(NC(=O)Nc2c(C)n(C)n(-c3ccccc3)c2=O)c1C	-4.8	-0.6	48.5*	-1.1	-9.2
Cc1nn(C(=O)c2c(-c3ccccc3)noc2C)c(C)c1N=Nc1cc(C(F)(F)F)cc(C(F)(F)F)c1	-6.9	67.6*	-2.1	-2.1	21.2
C/C=C/c1cnc2c(c1)C(=O)N([C@@H](C)CO)C[C@@H](C)[C@H](CN(C)S(=O)(=O)c1cccs1)O2	-18.6	nt	nt	0.8	nt
O=[N+]([O-])c1ccc(N2N=C(c3ccccc3)CC2c2ccccc2O)cc1 (stereo not given)	-7.7	59.9*	5.7	15.6	81.4*
Nc1nc(=S)c2ncn(C3OC(CO)C(O)C3O)c2[nH]1 (stereo not given)	4.8	-24.8	9.0	12.1	-1.0
CCc1cc2c(nc1CC)CCCN2S(=O)(=O)c1ccc(OC)cc1	-9.1	nt	nt	72.1*	nt
O=C(NCCOc1ccccc1)c1cc([N+](=O)[O-])ccc1N1CCOCC1	-8.9	28.3	12.6	57.6*	11.2
COc1cccc(S(=O)(=O)N(C)C[C@H]2OCc3ccccc3-c3ccccc3C(=O)N([C@@H](C)CO)C[C@H]2C)c1	5.1	nt	nt	-10.1	nt
C[C@@H]1CN([C@@H](C)CO)C(=O)Cc2cc(NC(=O)Nc3ccc(C(F)(F)F)cc3)ccc2O[C@@H]1CN(C)C(=O)Nc1ccc2c(c1)OCO2	17.1	nt	nt	68.1*	nt
O=C(Nc1cccc2ncccc12)c1ccc2c(c1)OCCO2	nt	nt	9.0	nt	82.9*
O=C1OCCC1Sc1nnc(-c2ccc(Br)cc2)o1 (stereo not given)	nt	-1.7	22.8	nt	59.3*
CCOC(=O)C1=C(C)NC(C)=C(C(=O)OCC)C1c1cn(-c2ccccc2)nc1-c1ccco1	nt	-32.6	75.9*	nt	-29.2
O=C(c1ccc2c(c1)OCO2)N1C[C@H]2[C@@H](c3ccccc31)[C@H](CO)N2Cc1cccnc1	-4.4	nt	nt	-2.8	nt
CCOC(=O)N1CCN(C(=O)C2CCC(CNS(=O)(=O)c3ccc(Cl)cc3)CC2)CC1 (stereo not given)	nt	nt	-4.5	nt	51.3*
COc1cccc(NC(=O)COC(=O)c2c3c(nc4ccccc24)CCC(C)C3)c1 (stereo not given)	nt	35.6	22.0	nt	57.4*
C/C(N)=C(/C#N)C(=O)CSc1nnc(-c2ccccc2Br)o1	31.7	16.5	-6.1	nt	73.5*
Cc1ccc(NC(=O)c2ccccc2NS(=O)(=O)c2ccc(F)cc2)cc1S(=O)(=O)N1CCCCC1	?	60.3*	19.6	23.5	72.2*
CC(CCc1ccccc1)NCC(O)c1ccc(O)c(C(N)=O)c1 (stereo not given)	-1.1	-11.1	4.1	-10.7	2.7
COCCCNc1ncnc2ccc(C)cc12	nt	54.9*	-2.3	nt	39.3
C[C@H]1CN([C@@H](C)CO)S(=O)(=O)c2ccc(-c3ccc(C#N)cc3)cc2O[C@@H]1CN(C)Cc1ccccn1	-8.4	nt	nt	66.6*	nt
CCN(CC)S(=O)(=O)c1cccc(C(=O)Nc2nc3cc4c(cc3s2)OCCO4)c1	3.3	61.3*	3.9	nt	94.8*
SMILES	LGR2 antag	TROY NFkB inh	EBV LMP1 NFkB	EWS-Fli block	TWEAK-Fn14 inh
CC(C)(C)c1ccc(-c2noc(CCC(N)=O)n2)cc1	15.2	46.3	53.5*	nt	10.7
O=c1cc(-c2ccccc2)[nH]c2ccc(F)cc12	5.2	-1.3	?	57.7*	4.1
CCCNC(=O)C[C@H]1CC[C@H]2[C@@H](COC[C@@H](O)CN2Cc2ccccc2F)O1	-11.4	nt	nt	-3.2	nt
CN(C)c1cccc(NC(=O)C2Cc3c(-c4ccccc4Oc4ccccc4)ccnc3O2)c1 (stereo not given)	-4.3	25.2	nt	-1.0	8.3
CN1C(=O)/C(=C/c2cc(N=Nc3ccccc3)ccc2O)SC1=S	36.3	54.4*	7.3	nt	64.8*
CCOC(=O)[C@]12CCCC=C1N(Cc1cccc3ccccc13)C(=O)[C@H](CC(=O)NCc1ccc(OC)c(OC)c1)C2	39.8*	37.1	nt	13.7	37.8
COC(=O)c1sccc1NC(=O)Nc1ccc(C)c(C)c1	-109.1	44.2	-17.9	nt	23.0
